High-throughput results deposited in PubChem by National Center for Advancing Translational Sciences (NCATS).
NS1 function inh – inhibitors of influenza NS1 protein function; Potency, µM (series often up to 46.1 µM), for the others: at the top dose activity, positive = more growth; 270,000 tested, 0.4% active; also: potency is read from the fitted curve at half-maximal effect; actives are rising curves; nearly all actives have a fitted effect of over 50% in size
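Recovery from NS1-induced slow growth read by OD600 in budding yeast switched to galactose assay medium (pH 6.0, -URA) at 1:100 dilution. Compound 23 nl per well; the matching strain lacking NS1 serves as control.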
Cycloheximide cs – counter-screen for Shiga toxin inhibitors: cycloheximide protein synthesis inhibition; cell reporter, cycloheximide protein synthesis inhibition counterscreen; max response, %; 300,000 tested, 12% active; AID 2314; in the data active = max response mostly above about 13%, no sharp cut-off; inactive = mostly below about 14%; also: read at 38.3 µM for the half of the compounds with a filed dose; 0% is about no effect
Shiga inhibitor – blocks Shiga toxin action in Vero cells; Vero cells, Shiga toxin protein synthesis inhibition reporter; inhibition, % at 38.7 µM; 290,000 tested, 9.2% active; AID 2315; in the data active = inhibition mostly above about 28%, no sharp cut-off; inactive = mostly below about 43%; also: 0% is about no effect
SARS PLP yeast – inhibitors of SARS-CoV papain-like protease in yeast; Potency, µM (series often up to 32.9 µM), for inactives: top-dose activity, positive = growth rescue, actives largely listed as activators; S. cerevisiae expressing SARS-CoV PLpro, growth rescue; AID 485353; 330,000 tested, 0.19% active; also: potency is read from the fitted curve at half-maximal effect; 0% is about no effect; nearly all actives have a fitted effect of over 55% in size
Pf growth 96h – P. falciparum growth inhibition at 96 hour, primary screen for plastid delayed-death inhibitors; AID 504834; P. falciparum luciferase reporter growth, 96 h; Potency, µM (titrated, usually from 28.7 µM), for inactives: at the top dose activity change, negative = inhibition, most hits filed as inhibitors; 320,000 tested, 6.9% active; active = well fitted inhibition curve with a large enough effect; inconclusive = small, poorly fitted or top-dose-only effect, or another doubt; inactive = no such curve, though single readings can be large or run the other way; also: potency is read from the fitted curve at half-maximal effect; % is scaled to controls: 0 for no effect and ±100 for the full control effect
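Plates of compound plus infected erythrocytes (2% hematocrit, 0.05% parasitemia final) incubate 96 hours, 37 C, 5% CO2. Detection reagent added; reduced luminescence from the parasites' luciferase reporter flags inhibition.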
Pf growth 48h – inhibits P. falciparum growth in the first generation, 48 h; P. falciparum luciferase growth in erythrocytes, 48 h; Potency, µM (highest dose often 28.7 µM), for the others: at the top dose activity change, negative = inhibition, actives largely listed as inhibitors; 310,000 tested, 5.9% active; AID 504832; active = well fitted inhibition curve with a large enough effect; inconclusive = small, poorly fitted or top-dose-only effect, or another doubt; inactive = no such curve, though single readings can be large or run the other way; also: potency is read from the fitted curve at half-maximal effect; % is scaled to controls: 0 for no effect and ±100 for the full control effect
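Parasite viability was followed by luminescence of a genomically integrated firefly luciferase. Cultures held 0.1% parasitemia at 2% hematocrit (final), incubated under 5% CO2 at 37 C.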
* marks the source's active call; other numbers are inactive results; ? = inconclusive; nt = no result shown; [ ] = dose if it differs, or a comment. The list is not random: actives were taken first. Their share in the collection is about 21%. Unless noted, calls follow the shape of the full dose curve.

SMILES | NS1 function inh | Cycloheximide cs | Shiga inhibitor | SARS PLP yeast | Pf growth 96h | Pf growth 48h
O=C(Nc1ccc(F)cc1F)N1CCCCCC1 | -7.0% | 26.9* | 22.6 | 8.8% | -21.0% | 49.3%
COc1ccccc1C#Cc1ccc2c(=O)c3ccccc3n(C)c2c1 | -10.4% | 5.9 | 19.6 | -0.1% | ? | ?
CC1(C)N=c2ccc([N+](=O)[O-])c(N)c2=[N+]1[O-] | -55.9% | -1.4 | 21.6 | 1.8% | ? | ?
C/C(=N/NS(=O)(=O)c1ccccc1)c1ccc(Cl)cc1 | 0.0% | -6.7 | -5.5 | -0.7% | 238.8% | -2.4%
CCN(C(=O)CSc1nc(N)cc(N)n1)C1CCS(=O)(=O)C1 (stereo not given) | 6.6% | -1.1 | -28.3 | 0.1% | 29.2% | 17.4%
CC(C)c1nnc(NC(=O)c2nc(S(=O)(=O)Cc3ccc(F)cc3)ncc2Cl)s1 | 8.7% | 59.3* | 98.2* | 0.4% | 34.2% | -13.7%
CCOC(=O)c1ccc(NC(=O)CN2C(=O)NC3(CCCCCCC3)C2=O)cc1 | nt | nt | nt | 7.0% | ? | ?
Cc1cccc(NS(=O)(=O)c2cc(C(=O)N3CCCCCC3)ccc2C)c1 | 4.6% | 1.5 | -11.7 | -3.7% | ? | ?
Clc1ccc(CSc2nnc(-c3ccncc3)o2)c(Cl)c1 | -8.7% | -3.6 | -3.2 | -4.2% | 71.2% | ?
COc1ccc(Nc2ccccc2NC(=O)c2ccccc2Br)cc1 | -38.8% | -0.3 | 6.5 | -3.0% | 2.08µM* | 1.65µM*
Cc1nc2ccccn2c1-c1ccnc(SCc2ccc(Cl)cc2)n1 | 0.1% | 0.8 | -5.2 | 0.9% | 1.85µM* | 5.86µM*
COc1ccc(C(C(=O)NCC2CCCO2)N(Cc2cccs2)C(=O)c2snc(C(N)=O)c2N)cc1 (stereo not given) | -5.1% | -4.1 | 6.0 | 6.6% | ? | ?
CCCOc1ccc(-c2nc(OC)c3ccccc3n2)cc1 | -16.7% | 34.8* | 112.3* | -16.9% | 89.9% | 63.4%
Cc1cc(C)n(-c2ccc(C(=O)NCC(c3ccco3)N3CCCC3)cc2)n1 (stereo not given) | nt | nt | nt | -1.5% | 5.22µM* | ?
CCN1CCN(c2ccc(S(=O)(=O)N3CCOCC3)cc2NC(=O)/C=C/c2ccc([N+](=O)[O-])cc2)CC1 | nt | nt | nt | 2.2% | 3.7µM* | 2.62µM*
CN1CCN(CCCNC(=O)c2ccc3c(c2)N(Cc2ccccc2)CCS3)CC1 | -2.5% | -5.8 | -20.0 | 1.6% | -5.2% | nt
CCOC(=O)c1ccc(N2CSC3=C(C#N)C(c4cccs4)CC(=O)N3C2)cc1 (stereo not given) | -44.8% | 1.9 | -2.1 | 5.8% | -5.9% | nt
COc1cc(CO)cc(Br)c1OCC(=O)Nc1cccc2ccccc12 | nt | -2.6 | -3.7 | -2.2% | ? | -14.2%[5.75 µM]
COCCOc1ccc(C(F)(F)F)cc1NC(=O)COC(=O)c1cc([N+](=O)[O-])ccc1N1CCOCC1 | -2.3% | 1.9 | -11.6 | 2.8% | 9.28µM* | ?
O=C(O)c1ccc(Nc2ncnc3ccccc23)cc1 | 1.2% | 15.8* | 20.3 | 0.4% | 9.1% | 31.2%
Brc1ccc(-c2nc3ccccc3s2)s1 | -3.5% | 47.8* | 96.2* | ? | 324.4% | 190.9%
CCCCn1nc(C(=O)Nc2ccc(-n3cnnn3)cc2)c2ccccc2c1=O | nt | nt | nt | -7.0% | ? | -22.4%
CC1=C(C(=O)Nc2ccccn2)C(c2ccc(F)cc2)n2ncnc2N1 (stereo not given) | -3.5% | 14.7* | 41.9 | 12.2% | -5.1% | 46.8%
N/C(=N\OC(=O)c1cc([N+](=O)[O-])ccc1Cl)c1ccccn1 | 1.7% | 22.8* | 58.0* | 1.1% | -23.5% | 44.5%
COc1cccc2sc3cc(NCCCN4CCOCC4)ccc3c(=O)c12 | nt | nt | nt | 1.7% | nt | nt
Cc1ccc(S(=O)(=O)N(Cc2ccc(F)cc2)C(=O)N2CCN(C)CC2)cc1 | nt | nt | nt | -0.2% | 4.4% | ?
Cc1ccc(-c2nc(-c3ccccn3)no2)cc1 | -47.7% | -9.7 | -10.5 | -18.2% | nt | 1.2%
Cc1cc(C)c(NC(=O)CCCCCNC2CCCCC2)c(C)c1 | -7.7% | -2.9 | -3.7 | -6.2% | 13.1µM* | 4.0%
